According to PubChem BioAssay (NCATS):
Inconclusive results are not listed. Active and inactive are the calls of the source. The call rests on the fitted dose curve; in most records, active means well fitted inhibition curve with a large enough effect; inconclusive means small, poorly fitted or top-dose-only effect; inactive means flat fitted curve, though single readings scatter.

Tests used:
Assay in all cases: qHTS profiling for inhibitors of Plasmodium falciparum proliferation (AID 504749); further: nearly all actives have a fitted effect of over 60% in size
Settings in all cases: P. falciparum in erythrocytes, SYBR Green DNA, 72 h; series mostly up to 28.7 µM
CP325 = test system: CP325
How it was run: (§1)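 Quantitative HTS: compounds pinned into medium, infected erythrocytes added (0.3% parasitemia, 2.5% hematocrit), 72 h culture at 37 C under 5% CO2. Saponin/Triton lysis with SYBR Green I, overnight RT, then fluorescence read.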

CP329 = test system: CP329
How it was run: as §1

CP335 = test system: CP335
How it was run: as §1

DFO2036 = test system: DFO2036
How it was run: as §1

DIV14 = test system: DIV14
How it was run: as §1

DIV17 = test system: DIV17
How it was run: as §1

Dd2 = test system: Dd2
How it was run: as §1

ECU = test system: ECU
How it was run: as §1

FAB9 = test system: FAB9
How it was run: as §1

GB4 = test system: GB4
How it was run: as §1

HB3 = test system: HB3
How it was run: as §1

ICS = test system: ICS
How it was run: as §1

JCK = test system: JCK
How it was run: as §1

N140 = test system: N140
How it was run: as §1

P93_24 = test system: P93_24
How it was run: as §1

PAD = test system: PAD
How it was run: as §1

PC15 = test system: PC15
How it was run: as §1

PC26 = test system: PC26
How it was run: as §1

DIV30 = test system: DIV30
How it was run: as §1

P94_40 = test system: P94_40
How it was run: as §1

Measured: Potency
Potency means the concentration at half of the fitted maximal effect.

CCCSc1ccc2nc(NC(=O)OC)[nH]c2c1
inactive: CP325 | CP329 | CP335 | DFO2036 | DIV14 | DIV17 | Dd2 | ECU | FAB9 | GB4 | HB3 | ICS | JCK | N140 | P93_24 | PAD | PC15 | PC26

O=C(O)c1cc(O)c(O)c(O)c1
inactive: CP325 | CP329 | DFO2036 | DIV30 | ECU | HB3 | P94_40 | PAD | PC15 | PC26

COc1ccc(/C=C/C(=O)Nc2ccccc2C(=O)O)cc1OC
inactive: CP325 | CP329 | CP335 | DFO2036 | DIV14 | DIV17 | Dd2 | ECU | FAB9 | HB3 | ICS | JCK | N140 | P93_24 | P94_40 | PAD | PC26

COc1cc(/C=C/C(=O)N2CCN(CC(=O)N3CCCC3)CC2)cc(OC)c1OC
active: ICS 11.2 µM
inactive: CP325 | CP329 | CP335 | DFO2036 | Dd2 | FAB9 | GB4 | HB3 | JCK | P94_40 | PC15

Oc1c(Br)cc(Br)c2cccnc12
inactive: CP325 | CP329 | CP335 | DFO2036 | DIV14 | DIV17 | DIV30 | Dd2 | ECU | FAB9 | GB4 | HB3 | JCK | N140 | P93_24 | P94_40 | PAD | PC15 | PC26

Cc1cc(O)c2ccccc2c1O
inactive: CP325 | CP329 | DFO2036 | DIV30 | ECU | FAB9 | HB3 | JCK | N140 | P93_24 | P94_40 | PAD | PC15

COc1cc(/C=C/C(=O)CC(=O)/C=C/c2ccc(O)c(OC)c2)ccc1O
active: DIV14 16.9 µM | DIV17 13.5 µM | DIV30 13.5 µM | Dd2 12.6 µM | ECU 1 µM | GB4 12 µM | PC26 9.53 µM
inactive: FAB9 | JCK

CC(=O)[C@]1(O)Cc2c(O)c3c(c(O)c2[C@@H](O[C@H]2C[C@H](N)[C@H](O)[C@H](C)O2)C1)C(=O)c1c(O)cccc1C3=O
active: CP325 15.1 µM | CP335 5.36 µM | DFO2036 7.94 µM | DIV14 4.26 µM | DIV17 4.78 µM | Dd2 3.16 µM | GB4 4.78 µM | HB3 7.94 µM | ICS 2 µM | JCK 11.2 µM | N140 10 µM | P93_24 7.94 µM | P94_40 10 µM | PAD 12.6 µM | PC15 7.94 µM

Clc1ccccc1-c1nc(-c2ccncc2)no1
inactive: CP325 | CP329 | CP335 | DFO2036 | DIV30 | Dd2 | FAB9 | GB4 | HB3 | JCK | P94_40 | PC26
active: DIV17 15.1 µM

CN1[C@@H]2CC[C@H]1CC(OC(=O)C(CO)c1ccccc1)C2 (stereo partly drawn)
inactive: CP325 | CP329 | CP335 | DFO2036 | DIV14 | DIV17 | Dd2 | ECU | FAB9 | GB4 | HB3 | ICS | JCK | N140 | P93_24 | P94_40 | PAD | PC15 | PC26

O=C(O)Cc1ccc(-c2ccccc2)cc1
inactive: CP325 | CP329 | DFO2036 | DIV14 | DIV17 | DIV30 | Dd2 | ECU | FAB9 | GB4 | HB3 | ICS | JCK | N140 | P93_24 | P94_40 | PAD | PC15 | PC26

CCCC(=O)OC[C@@H](OC(=O)CCC)[C@@H](OC(=O)CCC)[C@H](Cn1c2nc(=O)[nH]c(=O)c-2nc2cc(C)c(C)cc21)OC(=O)CCC
active: Dd2 11.2 µM
inactive: CP325 | CP329 | DIV14 | DIV30 | JCK | PC15 | PC26

O=C(Nc1ccc(C(=O)O)c(O)c1)c1ccccc1
inactive: CP325 | CP329 | CP335 | DFO2036 | DIV14 | DIV30 | Dd2 | ECU | FAB9 | GB4 | HB3 | ICS | JCK | N140 | P94_40 | PAD | PC15 | PC26

CC(N)C(=O)OC(C)(C)Cc1ccc(Cl)cc1 (stereo not drawn)
inactive: FAB9 | HB3 | JCK | PAD
active: DIV14 9.53 µM | DIV17 8.49 µM | Dd2 7.94 µM | GB4 5.36 µM

CN(C)c1ccc(C(=C2C=CC(=[N+](C)C)C=C2)c2ccccc2)cc1
active: CP325 12 µM | CP335 4.78 µM | DIV17 6.01 µM | Dd2 11.2 µM | GB4 4.26 µM | HB3 11.2 µM | ICS 2.24 µM | P93_24 10 µM
inactive: FAB9 | JCK

Cc1nc2ccccc2n1Cc1ccc(Cl)cc1
inactive: DIV14 | DIV17 | DIV30 | Dd2 | FAB9 | JCK | P93_24 | P94_40 | PAD | PC15 | PC26

CN1[C@@H](CC(=O)c2ccccc2)CCC[C@H]1C[C@H](O)c1ccccc1
active: DIV14 13.5 µM | DIV17 10.7 µM | Dd2 10 µM | GB4 10.7 µM | ICS 11.2 µM | N140 17.8 µM | P94_40 11.2 µM
inactive: CP325 | CP335 | FAB9 | HB3

COc1ccc(-c2cc(=S)ss2)cc1
inactive: CP325 | CP329 | CP335 | DFO2036 | DIV14 | DIV17 | Dd2 | FAB9 | GB4 | HB3 | JCK | N140 | PC15 | PC26
active: ECU 12.6 µM | ICS 7.94 µM

COC(=O)C1=C(C)NC(C)=C(C(=O)OCC(C)C)C1c1ccccc1[N+](=O)[O-] (stereo not drawn)
active: CP325 12 µM | DIV14 10.7 µM | DIV30 16.9 µM | ECU 10 µM | GB4 12 µM | ICS 3.55 µM | P93_24 10 µM
